# Reference: PubChem BioAssay AID1362 (SRMLSC, 2008)
# In all, about 190,000 compounds went through this assay and about 4,000 (2.1%) were called active. The sample holds actives, similar compounds and a random draw of the others, so the mix is not that of the screen. No stated cut-off is given here; in the data, active means inhibition above about 58%; inactive means the rest, inconclusive results apart; tested in S. cerevisiae.
# Experiment: growth inhibition of WT strain, primary screen, mitochondrial fusion inhibitor project, WT and mutant strains, chemical genetic (AID 1362)
# Conditions: mitochondrial fusion phenotypic screen, at 10 µM
# [1] = WT strain, growth inhibition, stronger effect = higher value
Compound,inhibition [1],inhibition (mutant strain inhibition)
CSCc1cc(N2CCOCC2)nc(SCc2ccc(Cl)cc2Cl)n1,79.1% (active),52.8%
Fc1ccccc1C(c1nnnn1Cc1ccc2c(c1)OCO2)N1CCN(Cc2ccccc2)CC1 (stereo not drawn),15.4% (inactive),18.9%
Cc1nc(SCC(=O)Nc2cc(C)on2)c2c3c(sc2n1)CCCC3,21.1% (inactive),31.1%
C/C(=C\C(=O)c1cccnc1)Nc1ccc(C)c(C)c1,21.1% (inactive),23%
N#CCSc1nn(-c2ccc(F)cc2)c(=S)s1,4.11% (inactive),-30.5%
C=CCNC(=O)COC(=O)CNC(=O)c1cc(Cl)cc([N+](=O)[O-])c1,-6.93% (inactive),10.8%
CCn1nc(C)cc1C(=O)N1CCCC(C(=O)c2cccc(OC)c2)C1 (stereo not drawn),-20.3% (inactive),1.68%
CCCNC(=O)c1ccccc1NC(=O)CSCc1ccc(OC)cc1,72.9% (active),19.6%
CCC(=O)Nc1ccc2nc(C)n(Cc3ccccc3Cl)c(=O)c2c1,62.4% (active),62.2%
S=C(NCc1ccc(Cl)cc1)NC12CC3CC(CC(C3)C1)C2,-4.06% (inactive),3.59%
CC1=NN(c2cccc(Cl)c2)C(=O)C12CC(C)=C(C)CS2 (stereo not drawn),71.2% (active),49.2%
Cc1cc(C)cc(OCC(=O)NCc2cc(C)nc3ccccc23)c1,-2.23% (inactive),3.06%
Cc1cccc(C)c1NC(=O)Nc1ccccc1-n1ccnc1,0.23% (inactive),6.61%
Cn1nnnc1SCC(=O)NNC(=O)c1ccc(Br)cc1,-19.9% (inactive),0.05%
O=c1cc(CSc2ccc(Cl)cc2)nc(N2CCOCC2)[nH]1,10.4% (inactive),-7.43%
c1ccc2c(CSCc3nc4ccccc4[nH]3)cccc2c1,74.6% (active),69.3%
O=C(COC(=O)c1ccncc1)c1ccccc1,-12.9% (inactive),3%
Cc1coc(C)c1C(=O)CC1(O)C(=O)N(C)c2ccc(Cl)cc21 (stereo not drawn),5.13% (inactive),0.33%
COc1cccc(N(CC(=O)Nc2cccc(N(C)S(C)(=O)=O)c2)S(C)(=O)=O)c1,-5.64% (inactive),2.31%
CCOc1cccc(OCCCOc2cccc3cccnc23)c1,60.8% (active),26%
CN(C)c1ccnc2sc(C(=O)c3ccccc3)c(N)c12,38.8% (inactive),22.2%

Compound,inhibition [1],inhibition (mutant strain inhibition)
Cc1ccc(NC2=C(Cl)C(=O)OC2OC(=O)c2ccccc2C)cc1 (stereo not drawn),72.2% (active),69%
Cc1ccc(S(=O)(=O)/N=C(/Nc2ccc3[nH]c(=O)[nH]c3c2)c2ccccc2)cc1,-20.3% (inactive),0.61%
COc1ccc(CCN=C2SCC(=O)N2Cc2ccccc2)cc1OC,-7.75% (inactive),-8.9%
Cn1c(=O)c2c(nc(SCC(=O)Nc3ccccc3N3CCCCC3)n2C)n(C)c1=O,12.6% (inactive),-10.4%
Cc1ccc(-n2nc3cc(Cl)c(NC(=O)c4ccco4)cc3n2)cc1,16.1% (inactive),-7.45%
S=C(NCCc1ccccc1)NCC1CCCO1 (stereo not drawn),-1.69% (inactive),7.51%
CC(=O)c1cccc(-n2nnnc2SCC(=O)NNC(=O)C2CCCCC2)c1,6.05% (inactive),12.8%
O=C(COC(=O)CNS(=O)(=O)c1ccccc1)NC12CC3CC(CC(C3)C1)C2,4.93% (inactive),-2.93%
CCOc1cccc(/C=C/c2ccc3ccccc3n2)c1OC(C)=O,33% (inactive),25.6%
Cc1ccccc1CN1C[C@@H]2C[C@@H](c3ccc4nsnc4c3)N3CCC[C@@]23C1=O,7.94% (inactive),5.04%
Cc1cc(=O)oc(C)c1C(=O)NCCN(C)Cc1ccccc1,-0.58% (inactive),11.8%
CC(=O)Nc1cc(C(=O)O)ccc1S(=O)(=O)c1ccc(Cl)cc1,8.84% (inactive),41.8%
CC(C)c1ccc2c(c1)c(SC(C)(C)C)c(CC(C)(C)C(=O)O)n2Cc1ccc(Cl)cc1,70.4% (active),23.5%
O=C(Nc1cccc(O)c1)c1ccc(C(=O)c2ccccc2)o1,-18.9% (inactive),0.34%
NS(=O)(=O)c1ccc(NC(=S)NC(=O)c2cccnc2)cc1,-6.97% (inactive),-10.8%
N/C(=N\OC(=O)Nc1ccc(Cl)c(Cl)c1)c1ncc(C(F)(F)F)cc1Cl,80.3% (active),78.5%
CCCCCN(C(=O)NC(=O)Nc1cccc(C)c1C)S(C)(=O)=O,-2.53% (inactive),12%
O=C(CN1CCN(C2CCCCC2)CC1)Nc1ccccc1N1CCCCC1,6.93% (inactive),0.36%
c1ccc(-c2cc(N3CCCCC3)c3ccccc3n2)cc1,36.4% (inactive),49.1%
O=C(Nc1ccccc1F)c1ccc(Cn2cc(Br)cn2)cc1,10.6% (inactive),-0.75%
Cc1nnc(SCc2cccc(Cl)c2)n(N)c1=O,-3.17% (inactive),-5.61%

Compound,inhibition [1],inhibition (mutant strain inhibition)
CN1C2CCC1/C(=C\c1ccccc1Cl)C(=O)/C2=C\c1ccccc1Cl,60.7% (active),32.3%
OCC1(Cc2ccccc2)CCN(Cc2cc3ccccc3o2)CC1,24.3% (inactive),36.2%
CCCN(CC1COc2ccccc2O1)C(=S)Nc1ccc(C)cc1 (stereo not drawn),65.7% (active),33.2%
CC(C(=O)NC1CCCC1)N(c1ccc(Oc2ccccc2)cc1)S(C)(=O)=O (stereo not drawn),20.8% (inactive),6.65%
CCc1cc(CNC(=O)CC2C(=O)NCCN2CC2CCCCC2)on1 (stereo not drawn),8.17% (inactive),-2.22%
CCC1CCCCN1S(=O)(=O)Cc1ccccc1Cl (stereo not drawn),0.45% (inactive),1.41%
COc1ccc(C(=O)CSc2nnc(-c3ccco3)o2)cc1,-6.52% (inactive),-35.3%
O=C(COc1ccc(Cl)cc1)N1CCN(c2cccc(C(F)(F)F)c2)CC1,59.2% (active),27.3%
COc1ccc(N(C(=O)c2cccnc2)S(=O)(=O)c2ccc3c(c2)n(C)c(=O)n3C)cc1,-46.4% (inactive),-32.1%
COc1ccc(OC)c(C(=O)c2coc3ccc(OC)cc23)c1,80.9% (active),15.4%
O=C(COc1ccc(Cl)cc1[N+](=O)[O-])N1CCCCC1,1.62% (inactive),-14.6%
CCN(CC)CCOC(=O)c1ccc(NC(=O)CNC(=O)c2ccccc2)cc1,19.4% (inactive),15.8%
O=C(c1ccc(-c2ccccc2)cc1)C1CCCN(C(=O)c2cncs2)C1 (stereo not drawn),-57.9% (inactive),9.01%
O=C(Nc1ccccc1C(=O)O)c1cc(S(=O)(=O)N2CCCCC2)cs1,1.49% (inactive),-6%
CCOC(=O)Cc1csc(NC(=O)CSc2ccc(Br)cc2)n1,31.2% (inactive),25.6%
CC(C)(C)OC(=O)N/N=C/c1cn(-c2ccccc2)nc1-c1cccnc1,-8.33% (inactive),-1.71%
Cc1ccc(NCc2n[nH]c(=S)n2-c2ccccc2)cc1Cl,-7.14% (inactive),3.54%
COc1ccccc1CNC(=O)C1Cc2ccccc2C(=O)O1 (stereo not drawn),-29.6% (inactive),-2%
COc1ccc(C)cc1NC(=O)c1ccc(-c2ccc(C(C)=O)cc2)o1,15.7% (inactive),5.74%
CC(=O)c1cnc(-c2ccccc2)s1,3.8% (inactive),-4.54%
CCOc1ccc(C2c3[nH]c4ccccc4c3CCN2Cc2cn(CC)nc2C)cc1 (stereo not drawn),36% (inactive),39.9%

Compound,inhibition [1],inhibition (mutant strain inhibition)
CCCCN(CC)CCNC(=O)CCNC(=O)Cn1ccc2ccccc2c1=O,-12.2% (inactive),5.97%
CCOC(=O)Cc1csc(SCC(=O)NC(C)C23CC4CC(CC(C4)C2)C3)n1 (stereo not drawn),59.2% (active),26.1%
Cc1nc2sc(C(=O)c3ccccc3)c(N)c2c2c1CCCC2,66.8% (active),35.7%
CC(C)Oc1ccc(CCc2n[nH]c(=S)n2Cc2ccccc2)cc1,13.3% (inactive),0.86%
Cc1cc(C)c2nc(NC(=O)c3ccc4c(c3)OCO4)sc2c1,14.1% (inactive),-21.7%
Cc1noc(C)c1COc1ccc2ccc(=O)oc2c1,7.56% (inactive),-14.3%
Cc1ccsc1C(=O)N/N=C/c1ccc([N+](=O)[O-])cc1,-11.5% (inactive),-7.32%
CCn1c(SCc2ccc(C)cc2)nnc1-c1nn(-c2ccccc2)ccc1=O,4.19% (inactive),-13.4%
O=Cc1cn(Cc2ccccc2)nc1-c1cccnc1,-22.6% (inactive),3.85%
COc1ccc(OC)c(C(=O)c2ccc(C(=O)N3CCN(Cc4csc(C)n4)CC3)cc2)c1,-23% (inactive),5.3%
NS(=O)(=O)c1ccc(CCNC(=O)c2ccc([N+](=O)[O-])cc2[N+](=O)[O-])cc1,-6.04% (inactive),-5.86%
CCCCCC(=O)Nc1ccc(-c2cn3cccnc3n2)cc1,10.4% (inactive),10.5%
CN(C)C=NC(=O)c1cccn1-c1ncc(C(F)(F)F)cc1Cl,17.4% (inactive),-2.64%
COc1cc(/C=N/Nc2ccc(C)cc2)cc(Br)c1O,15.8% (inactive),37.7%
O=C(CCCN1C(=O)/C(=C/c2ccco2)SC1=S)Nc1ccccc1,1.95% (inactive),-17.3%
CCn1c(-c2ccncc2)n[nH]c1=S,5.96% (inactive),13.5%
O=C(NCCCN1CCOCC1)c1ccccc1NS(=O)(=O)c1ccc(F)cc1,-8.48% (inactive),6.56%
Fc1ccc(Cn2nnnc2C(c2cccs2)N2CCCCCC2)cc1 (stereo not drawn),62.9% (active),11.4%
Cc1cccc(NC(=S)Nc2ccc(Br)cc2)c1,-2.23% (inactive),-3.76%
NS(=O)(=O)c1ccc(N2C(=O)C3C4CC(C(Br)C4Br)C3C2=O)cc1 (stereo not drawn),-2.55% (inactive),-12.2%
OCCC1CN(Cc2ccc3nsnc3c2)CCN1C1CCCC1 (stereo not drawn),2.03% (inactive),2.69%
